Molecules are shown by their SMILES. Inconclusive results are not listed. The source made the active and inactive calls. The call rests on the fitted dose curve.
Potency means the concentration at half of the fitted maximal effect.

Chain of Cytochrome P450 1A2 (Homo sapiens) (P05177 whole entry, looked up): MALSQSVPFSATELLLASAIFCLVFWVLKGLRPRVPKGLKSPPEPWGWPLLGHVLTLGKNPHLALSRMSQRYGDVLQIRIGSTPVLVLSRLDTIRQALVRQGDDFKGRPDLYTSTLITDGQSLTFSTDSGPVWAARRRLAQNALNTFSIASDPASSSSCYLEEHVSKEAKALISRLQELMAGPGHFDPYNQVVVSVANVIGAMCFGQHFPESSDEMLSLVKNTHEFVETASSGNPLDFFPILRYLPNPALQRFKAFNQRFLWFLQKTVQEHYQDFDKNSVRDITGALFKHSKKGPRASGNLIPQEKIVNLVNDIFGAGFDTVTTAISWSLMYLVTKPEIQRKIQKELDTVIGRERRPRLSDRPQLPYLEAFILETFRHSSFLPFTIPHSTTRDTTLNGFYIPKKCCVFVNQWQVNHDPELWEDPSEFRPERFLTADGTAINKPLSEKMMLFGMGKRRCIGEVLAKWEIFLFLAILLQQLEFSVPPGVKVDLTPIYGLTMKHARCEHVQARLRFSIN

The target in this assay is Cytochrome P450 1A2 (Homo sapiens) (UniProt P05177). Description: p450-cyp1a2 (AID 410). Conditions: recombinant CYP1A2, luciferin-ME demethylation, luminescence; series mostly up to 57 µM. A digest of the protocol:
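Inhibition was calculated relative to 57 uM furafylline (full inhibition). The reaction used human CYP1A2 at 20nM with Luciferin-ME at its Km, 100uM, driven by an NADPH-regenerating system for 60 min at room temperature.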
As for `Clc1ccccc1-c1nccc(-n2ccnc2)n1`, the Potency was 158 nM (active).
Consider `Cc1cccc(CNc2ccnc(-c3ccoc3)n2)c1`, for which the Potency was 2000 nM (active).
In the case of `c1nc(NC2CCNCC2)c2cc(-c3ccc4c(c3)OCO4)ccc2n1`, the Potency was 12600 nM (active).
Take `O=c1c(-c2ccccc2)nc2cnc(Oc3ccccc3)nc2n1Cc1cccs1`: the Potency was 2510 nM (active).
With `COc1ccc(-n2c(=O)c(-c3cn(C)c4ccccc34)nc3cnc(OC)nc32)cc1`, the Potency entry is “inactive”.
Take `CN(C)c1ncc2ncc(=O)n(CCC#N)c2n1`: the Potency was 12600 nM (active).
As for `COc1ccccc1CNc1ncncc1-c1ccoc1`, the Potency is 1260 nM (active).
With `COc1ncc2ncc(=O)n(Cc3cccs3)c2n1`, the Potency was 10000 nM (active).
For `FC(F)(F)c1ccccc1-c1cc(N2CCNCC2)ncn1`, the Potency was 5010 nM (active).
The value for `CC(=O)NCCNc1nc(-c2ccccc2C(F)(F)F)nc2ccccc12` was 15800 nM (active); that for `COc1ccccc1CNc1ccnc(-c2ccoc2)n1` was 1580 nM (active).
With `Cc1ccccc1-c1cncnc1Nc1ccc(F)cc1`, the Potency was 10000 nM (active).
Turning to `CN(Cc1ccco1)c1cc(-c2ccccc2Cl)ncn1`, the Potency was 2510 nM (active).
To `COc1ccc(-n2c(=O)cnc3cnc(Oc4ccccc4)nc32)cc1` belongs 15800 nM (active).
`COc1ncc2nc(-c3cccc(C#N)c3)c(=O)n(CCC#N)c2n1`: the Potency is 20000 nM (active).
Consider `CN(Cc1ccco1)c1ncnc2ccc(-c3cccc(C#N)c3)cc12`, for which the Potency was 501 nM (active).
With `c1ccc(CNc2ccnc(-c3ccoc3)n2)cc1`, the Potency is 2510 nM (active).
Consider `COc1ncc2nc(-c3cc(F)cc(F)c3)c(=O)n(CCC#N)c2n1`, for which the Potency was 6310 nM (active).
In the case of `Cc1nc2cnc(Nc3ccccc3)nc2n(C)c1=O`, the Potency was 1260 nM (active).
As for `COc1ccc(-n2c(=O)c(C)nc3cnc(Oc4ccccc4)nc32)cc1`, the Potency is 7940 nM (active).
`COc1ccccc1CCn1c(=O)c(-c2cc(F)cc(F)c2)nc2cncnc21`: the Potency is 1580 nM (active).
For `COc1cccc(-c2ccc3ncnc(NC4CCNCC4)c3c2)c1`, the Potency is 20000 nM (active).
Regarding `COc1cccc(-c2cc(NCc3cccs3)ncn2)c1`, the Potency is 1260 nM (active).
The value for `Cn1c(=O)c(-c2cc(F)cc(F)c2)nc2cnc(Oc3ccccc3)nc21` was 2000 nM (active); that for `CNc1nc(-c2ccccc2Cl)nc2ccccc12` was 126 nM (active).
For `O=C(O)C1CCN(c2ncnc3ccc(-c4ccccc4C(F)(F)F)cc23)CC1`, the Potency result was “inactive”.
Regarding `CC(=O)NCCNc1nc(-c2ccccc2Cl)nc2ccccc12`, the Potency was 7940 nM (active).
To `CN(C)c1ccc(-c2cncnc2NCc2cccs2)cc1` belongs 398 nM (active).
In the case of `O=c1c(-c2ccc(F)cc2)nc2cnc(N3CCOCC3)nc2n1C[C@H]1CCCO1`, the Potency is 1580 nM (active).
For `Cc1cccc(CNc2ncncc2-c2cccc(C#N)c2)c1`, the Potency was 2510 nM (active).
Turning to `COc1ccc(Oc2ncc3nc(-c4ccc(OC)cc4)c(=O)n(Cc4cccs4)c3n2)cc1`, the Potency was 15800 nM (active).
As to `Cc1cccc(CNc2ncncc2-c2ccc3c(c2)OCO3)c1`, the Potency was 126 nM (active).
In the case of `N#CCCn1c(=O)cnc2cnc(N3CCOCC3)nc21`, the Potency is 10000 nM (active).
For the compound `COc1ncc2nc(-c3cccs3)c(=O)n(-c3ccccc3)c2n1`, the Potency was 2000 nM (active).
With `COc1ccc2[nH]cc(CCNc3cc(-c4ccccc4C(F)(F)F)ncn3)c2c1`, the Potency is 10000 nM (active).
The value for `Cc1nc2cnc(Oc3cccc(Cl)c3)nc2n(CCC#N)c1=O` was 15800 nM (active); that for `COc1ncc2ncc(=O)n(C)c2n1` was 12600 nM (active).
Consider `c1ccc2c(-n3ccnc3)nc(-c3ccoc3)nc2c1`, for which the Potency was 501 nM (active).
Take `COc1cccc(-c2nccc(-n3ccnc3)n2)c1`: the Potency is 31.6 nM (active).
Consider `CN(C)c1ccc(-c2cc(-n3ccnc3)ncn2)cc1`, for which the Potency was 158 nM (active).

The record behind these values is PubChem BioAssay (NCATS).
